From the supplement of paper PMC11634586
Structures can show the parent of a compound that is named as a salt. Unmarked numbers belong to inactive results.

Test system: NCI-H1688
Assay: inhibition of cell viability relative to untreated control (fraction); higher = stronger growth inhibition, active = 0.5 or more
Details: 30 µM; 24 h
Outline: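 Inhibition of cell viability appears as a fraction, based on viability relative to untreated cells. The assay used NCI-H1688 small cell lung cancer cells seeded in 96-well plates at 3 × 10^3 cells/well, treated one day later with a natural compound library (TargetMol) at 30 µM for 24 h at 37°C and 5% CO2. Absorbance at 450 nm with Cell Counting Kit-8 was recorded in triplicate.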

| SMILES | inhibition of cell viability |
| --- | --- |
| COc1cc(C=O)ccc1O [Vanillin] | 0.219 |
| O=c1c(O)c(-c2ccc(O)c(O)c2)oc2cc(O)cc(O)c12 [Quercetin] | 0.68 (active) |
| C[C@]12CCC(=O)C=C1CC[C@@H]1[C@@H]2CC[C@@]2(C)[C@H]1CC[C@]2(O)C(=O)CO [Cortodoxone] | -0.112 |
| C[C@H](CCC(=O)O)[C@H]1CC[C@H]2[C@@H]3C[C@H](O)[C@@H]4C[C@H](O)CC[C@]4(C)[C@H]3CC[C@]12C [Hyodeoxycholic acid (HDCA)] | -0.163 |
| COc1cc(-c2oc3cc(O)cc(O)c3c(=O)c2O)ccc1O [Isorhamnetin] | -0.0139 |
| Oc1cc(O)c2c(c1)O[C@H](c1cc(O)c(O)c(O)c1)[C@H](O)C2 [Epigallocatechin] | -0.059 |
| C[C@H](CCC(=O)NCCS(=O)(=O)O)[C@H]1CC[C@H]2[C@@H]3[C@H](O)C[C@@H]4C[C@H](O)CC[C@]4(C)[C@H]3C[C@H](O)[C@]12C [Taurocholic acid sodium salt hydrate] | -0.0242 |
| COc1ccc(-c2cc(=O)c3c(O)cc(O[C@@H]4O[C@H](CO[C@@H]5O[C@@H](C)[C@H](O)[C@@H](O)[C@H]5O)[C@@H](O)[C@H](O)[C@H]4O)cc3o2)cc1O [Diosmin] | -0.00104 |
| OC[C@H]1O[C@@H](O[C@@H]2[C@@H](CO)OC(O)(CO)[C@H]2O)[C@H](O)[C@@H](O)[C@H]1O (mixture of isomers) [Lactulose] | 0.135 |
